C-LANA FP: KSHV C-LANA DNA binding inhibition; AID 504423; inhibition, % at 9 µM; MBP-C-LANA/FAM-LBS DNA binding, fluorescence polarization; 340,000 compounds, 0.078% hits;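 active = highest replicate inhibition at or above 60% at 9 µM, even if other replicates fall short; inactive = all replicates below 60% inhibition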;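 note: 0% = neutral control wells and 100% = 4 µM acridine orange control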
Cardiac RTF inh: cardiac RTF calcium desensitization; P19429+P45379; IANBD-labeled cardiac RTF, Ca2+ fluorescence; inhibition, % at 7.15 µM; 340,000 compounds, 0.12% hits; AID 493244;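 active = inhibition above the mean inhibition of all tested compounds plus 3 SD, cut at about 17% in these data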;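 note: assay run at fixed EC70 calcium of 1.6 mM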
eLon inh: inhibits E. coli Lon protease. P0A9M0. purified E. coli Lon protease, fluorescence polarization. 360,000 compounds, 0.42% hits. AID 602123. inhibition, % at 7.94 µM; in the data active = inhibition above about 13%, passing the limit was not always enough;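 note: 0% = enzyme with probe and DMSO and 100% = no enzyme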
cardiac RTF act: increases calcium sensitivity of human cardiac regulated thin filaments | IANBD-labeled TnC RTF fluorescence at EC20 calcium; 0% EC20 calcium, 100% full calcium | AID 493008 | 340,000 compounds, 0.24% hits | activation, % at 7.2 µM;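 active = activation above the mean over all tested compounds plus 3 SD, cut at about 30% in these data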;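 note: rise in fluorescence read as greater calcium sensitivity of cardiac thin filaments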
Keap1-Nrf2 PPI: Keap1-Nrf2 (human) interaction inhibition; Q14145; Keap1 Kelch-Nrf2 peptide fluorescence polarization, 1536-well; inhibition, % at 9.4 µM; 340,000 compounds, 0.15% hits; in the data active = inhibition above about 12%;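 note: human Keap1 Kelch domain with fluorescein labeled Nrf2 9mer peptide probe; 0% = neutral control wells and 100% = peptide positive control; higher means more block of Keap1 binding to Nrf2 peptide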
Target sequence (Q14145 whole entry, looked up, the tested form may be a part): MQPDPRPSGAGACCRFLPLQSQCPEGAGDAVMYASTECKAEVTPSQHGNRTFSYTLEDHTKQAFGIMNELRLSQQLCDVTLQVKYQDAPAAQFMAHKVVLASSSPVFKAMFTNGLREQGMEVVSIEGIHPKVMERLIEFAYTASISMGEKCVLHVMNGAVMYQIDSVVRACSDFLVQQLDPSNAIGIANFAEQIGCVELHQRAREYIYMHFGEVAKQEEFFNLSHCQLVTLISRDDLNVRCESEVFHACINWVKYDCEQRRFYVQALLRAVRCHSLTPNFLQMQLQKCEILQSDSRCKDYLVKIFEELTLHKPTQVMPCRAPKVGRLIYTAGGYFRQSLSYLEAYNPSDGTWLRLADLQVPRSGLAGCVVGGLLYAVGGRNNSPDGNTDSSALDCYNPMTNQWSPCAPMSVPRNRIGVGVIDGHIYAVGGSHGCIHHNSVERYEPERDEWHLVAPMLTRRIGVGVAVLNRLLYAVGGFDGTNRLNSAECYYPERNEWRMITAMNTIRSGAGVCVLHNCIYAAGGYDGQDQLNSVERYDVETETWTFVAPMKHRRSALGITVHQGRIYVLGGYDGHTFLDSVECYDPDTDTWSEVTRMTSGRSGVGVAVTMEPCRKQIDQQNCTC
eLon confirm: E. coli Lon inhibition confirmation; shares compounds with eLon inh; inhibition, % at 7.94 µM; purified E. coli Lon, fluorescence polarization; 1,400 compounds, 31% hits; AID 602230; in the data active = inhibition above about 16%;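 note: 0% = enzyme with probe and DMSO and 100% = no enzyme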
* hit, by the source's call; i = inactive; x = no result given; + = active, no number. Shown are actives, neighbours in structure and some others; about 0.74% of the full set was active somewhere.

SMILES	C-LANA FP	Cardiac RTF inh	eLon inh	cardiac RTF act	Keap1-Nrf2 PPI	eLon confirm
O=C(Nc1nc2c(Br)cccc2s1)C1CC1	-1	-6	23*	-3	-3	81*
CC1(C)CC(=O)C2=C(C1)OC1=C(C(=O)CC(C)(C)C1)C2c1ccc(O)cc1O	1	1	65*	4	-16	96*
CC(C)(C)OC(=O)NC(Cc1ccccc1)C(=O)N1CCC(C(=O)NCC(=O)Nc2ccc(F)cc2)CC1 (configuration not stated)	13	-14	22*	1	2	43*
CC(=O)Nc1ccc(S(=O)(=O)Nc2nc3ccccc3nc2Sc2nncn2C)cc1	15	-18	19*	13	6	14
O=Cc1cc(N=Nc2cccc(C(=O)O)c2)ccc1O	4	-1	15*	-4	-10	24*
Cc1cc(C(=O)CSc2nnc(-c3ccncc3)n2-c2ccccc2)c(C)n1C	1	-5	19*	4	-5	-73
CC(=O)N1c2ccc(S(=O)(=O)N3CCC(C(=O)Nc4cccc(C(F)(F)F)c4)CC3)cc2CC1C (configuration not stated)	0	-16	28*	-4	-9	-59
COc1ccc(CN2C[C@@H](CO)O[C@@H](n3cnc4c(NCc5ccco5)ncnc43)C2)cc1	x	x	10	x	x	x
Cc1cc(Br)cn2c(Cc3ccsc3)c(C(C)(C)C)nc12	x	x	80*	x	x	71*
N#CC1(C#N)C(c2ccccc2)OC23CCCCC2C1(C#N)C(=N)O3 (configuration not stated)	44	-24	30*	30*	21*	41*
CC(O)c1nc2ccccc2n1CCOc1ccccc1 (configuration not stated)	1	-6	-5	-2	2	x
CC1(C)CC(=O)C=C(c2cccc(OC(=O)c3ccc(Br)cc3)c2)C1=O	x	x	3	x	x	x
COc1ccc(C(NC(=O)C2CCN(Cc3ccc(Oc4ccccc4)cc3)CC2)c2ccccc2C)cn1 (configuration not stated)	x	x	15*	x	x	-7
CC(C)(C)OC(=O)N(CCc1ccccc1)Cc1ccc(OCc2cccc(NC(=O)/C=C/c3ccccc3)c2)cc1	1	-6	15*	-7	-5	-7
CNc1cccc2c1C(=O)c1ccccc1C2=O	1	-3	50*	-2	-1	41*
CCN(CC)c1ccc2cc(C(=O)c3cccs3)c(=O)oc2c1	x	x	-475	x	x	x
O=C(COC(=O)c1ccccc1C(=O)OCC(=O)NCCc1c[nH]c2ccccc12)NCCc1c[nH]c2ccccc12	2	-9	32*	-4	2	-5
CN1C2C=CC(=O)C1C1C(=O)N(c3ccccc3)C(=O)C12 (configuration not stated)	x	x	-8	x	x	x
COc1ccccc1-n1c(SCC(=O)NC2CCS(=O)(=O)C2)nc2ccccc2c1=O (configuration not stated)	2	2	19*	-5	0	2
CCOC(=O)[C@]12CCCC=C1N(Cc1ccco1)C(=O)[C@H](CC(=O)N1CCSCC1)C2	x	x	-1	x	x	x
C/C(=N/NC(=O)CNC(=O)/C=C/c1ccccc1)c1ccco1	3	0	-12	-1	-1	x
CCCNC(=O)C1(C)CCCN(CC(=O)c2ccc3c(c2)OCCO3)C1 (configuration not stated)	x	x	-1	x	x	x
Nc1ncc(-c2ccccc2)c(-c2ccc(O)cc2O)n1	-2	-9	22*	-1	0	7
O=C(NCCN1CCOCC1)c1cc(S(=O)(=O)NCCCN2CCCC2=O)ccc1Cl	1	-8	40*	1	-1	10
O=C(C[C@H]1C/C=C\CC[C@H](Cc2ccc(F)cc2)C(=O)OC[C@H]2CCCN2C1=O)N[C@@H](CO)Cc1ccccc1	-1	-12	40*	11	6	5
SMILES	C-LANA FP	Cardiac RTF inh	eLon inh	cardiac RTF act	Keap1-Nrf2 PPI	eLon confirm
CNc1ncnc2c1ncn2[C@H]1CN(CCN2CCOCC2)C[C@@H](CO)O1	x	x	2	x	x	x
CCN1/C(=C/c2ccc3cccc(C)c3[n+]2CC)Sc2ccccc21	-52	-68	-141	14	-23	x
Cc1cc2cc(CNC(=O)c3ccc(S(=O)(=O)N4CCCC4)cc3)ccc2n1C	0	-5	23*	4	-4	6
COc1ccc(/C=C/c2cc(C(=O)O)c3ccccc3n2)cc1	3	3	+	-2	0	3
CCOc1ccc(NS(=O)(=O)c2ccc(N)cc2)cc1	1	-16	-8	-6	-4	x
O=C1C2CC=C(Cl)CC2C(=O)N1CCc1ccccc1 (configuration not stated)	7	-14	25*	3	-3	48*
CC12CCC3C(CCC4CC(O)CCC43C)C1CC(=O)C2 (configuration not stated)	x	x	-4	x	x	x
CN(C)NC(=S)Nc1ccc(Cl)cc1	0	0	0	2	-3	x
Cc1cc2oc(=O)cc(CN3CCN(Cc4ccccc4)CC3)c2cc1Cl	2	-2	21*	2	-5	-16
Cn1c(Cn2nnc3ccccc32)nnc1SCC(=O)N1c2ccccc2Sc2ccccc21	0	-7	-2	1	-3	x
Cc1cc2cc(CNC(=O)c3ccc(S(=O)(=O)N4CCOCC4)cc3)ccc2n1C	3	-10	24*	5	-3	3
COc1cccc(C2=CC(c3ccc(OC)c(OC)c3OC)n3nnnc3N2)c1 (configuration not stated)	-1	-3	1	-5	1	x
O=C(Nc1c(-c2ccc(Cl)cc2)[nH][nH]c1=O)c1ccccc1Cl	x	x	-2	x	x	x
CN(C)C(=O)c1cccc(-c2cnc3c(NC=O)cc(-c4ccccc4Cl)cn23)c1	x	x	-14	x	x	x
O=[N+]([O-])c1ccc(-c2nc(Cl)c3c(n2)CCCC3)o1	x	x	9	x	x	x
O=C(CCN1C(=O)C2CC=C(Cl)CC2C1=O)N1CCCCC1 (configuration not stated)	10	-8	29*	0	5	52*
C[C@@]12CCC3[C@@](CCC4[C@@]3(C)CCC[C@@]4(C)C(=O)N3CCCCC3)(CC1=O)C2 (some centres not stated)	2	-2	28*	10	1	7
O=C1CCCN1CCCNc1nc(NCc2cccs2)nc2ccsc12	x	x	2	x	x	x
Cn1c(=O)c2c(-c3ccccc3)n(-c3cccc(O)c3)cc2n(C)c1=O	x	x	18*	x	x	6
Cc1cc2cc(CNC(=S)Nc3ccc(OC(F)F)cc3)ccc2n1C	1	-3	15*	2	-7	1
Nc1c(Cl)cc(-c2[nH]c3cc(C(=O)NCCO)ccc3c(=O)c2O)cc1Cl	-3	-14	+	-4	-1	193*

Screening results deposited in PubChem by several laboratories.
